Measured values reported in PubChem BioAssay (NCI).
This is part of a sample that, as a whole, favours compounds with a hit. Of some 79,000 tested, about 15% had one in any assay. Unmarked numbers belong to inactive results. Calls of active or inactive are those of the source. Rule as the data show it: active = growth inhibition above about 70%; inactive = the rest.

Legend:
[1] = NCI Yeast Anticancer Drug Screen. Data for the rad50 strain (AID 155);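 also: 0% = growth of vehicle-only cultures of the same strain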; details: S. cerevisiae rad50 strain growth inhibition, active compounds read high
In short: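 Readout: growth inhibition relative to vehicle-treated cultures. Compound exposure was carried out in a genetically defined yeast strain deficient in DNA damage repair.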

[2] = NCI Yeast Anticancer Drug Screen. Data for the mec2-1 strain (AID 157); details: S. cerevisiae mec2-1 strain, active compounds read high
In short: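 Using mec2-1 yeast: add compound, measure growth, express inhibition versus vehicle-treated cultures.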

[3] = NCI Yeast Anticancer Drug Screen. Data for the sgs1 mgt1 strain (AID 161);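 also: 0% = growth of cultures given vehicle only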; details: S. cerevisiae sgs1 mgt1 strain, active compounds read high
In short: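 Compounds are added to genetically altered yeast, and growth is compared with cultures given vehicle alone to give percent inhibition.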

[4] = NCI Yeast Anticancer Drug Screen. Data for the cln2 rad14 strain (AID 165);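 also: 0% = growth equal to vehicle treated cultures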; details: S. cerevisiae cln2 rad14 strain, active compounds read high
In short: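 Yeast strain cln2 rad14, bearing defects in cell cycle control and DNA repair, serves as the test system; values reflect growth inhibition compared with vehicle.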

[5] = NCI Yeast Anticancer Drug Screen. Data for the bub3 strain (AID 167); details: S. cerevisiae bub3 mutant strain, active compounds read high
In short: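 Readout: yeast growth inhibition, expressed relative to vehicle-only wells. The test organism is a mutant strain from a panel with lesions in DNA repair or checkpoint genes.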

[6] = NCI Yeast Anticancer Drug Screen. Data for the mlh1 rad18 strain (AID 175); details: S. cerevisiae mlh1 rad18 strain growth inhibition, active compounds read high
In short: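 Steps: expose repair-defective yeast to compound; measure growth; express inhibition against vehicle-treated controls.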

[7] = at 5.0 µM (retest, dose inferred, filed as 0.5)
[8] = at 50.0 µM (retest, dose inferred, filed as 5.0)

| Compound | growth inhibition [1, 7] | growth inhibition [1, 8] | growth inhibition ([1]; at 50.0 µM) | growth inhibition [2, 7] | growth inhibition [2, 8] | growth inhibition ([2]; at 50.0 µM) | growth inhibition [3, 7] | growth inhibition [3, 8] | growth inhibition ([3]; at 50.0 µM) | growth inhibition [4, 7] | growth inhibition [4, 8] | growth inhibition ([4]; at 50.0 µM) | growth inhibition [5, 7] | growth inhibition [5, 8] | growth inhibition ([5]; at 50.0 µM) | growth inhibition [6, 7] | growth inhibition [6, 8] | growth inhibition ([6]; at 50.0 µM) |
| --- | --- | --- | --- | --- | --- | --- | --- | --- | --- | --- | --- | --- | --- | --- | --- | --- | --- | --- |
| CCc1cccc(C(C)(C)C)c1NC(=S)N/C=C(\c1ccccc1)S(=O)Cc1ccccc1 (configuration not stated) | 2% | 77% (active) | 68.4% | 7% | 70% (active) | 46.2% | 10% | 56% | 68.2% | -15% | 45% | 33.5% | -23% | 25% | 73.4% (active) | 14% | 62% | 69.8% |
| c1ccc(N/N=C(/CC/C(=N\Nc2ccccc2)c2ccccc2)c2ccccc2)cc1 | 6% | 77% (active) | 95.5% (active) | 4% | 90% (active) | 97% (active) | -13% | 82% (active) | 97.2% (active) | -13% | 81% (active) | 47.8% | -5% | 89% (active) | 95.9% (active) | 18% | 92% (active) | 97.5% (active) |
| O=C1Oc2ccccc2C1c1ccccc1 (configuration not stated) | 16% | 90% (active) | 28.6% | 1% | 87% (active) | 35.5% | 4% | 91% (active) | -2.1% | 10% | 92% (active) | 8.4% | -1% | 95% (active) | 34.5% | 1% | 93% (active) | 27.5% |
| CCCCn1cnc2c(SCc3ccc(F)cc3)nc(N)nc21 | -1% | 48% | 46.3% | 1% | 59% | 46.6% | -3% | 16% | 39.1% | -15% | 49% | 44.8% | 0% | 45% | 90.1% (active) | 0% | 30% | 66.9% |
| O=Cc1cc(S(=O)(=O)c2ccc(O)c(C=O)c2)ccc1O | 12% | 22% | 98.7% (active) | 32% | 38% | 98.7% (active) | 17% | 25% | 98.8% (active) | 23% | 25% | 97.5% (active) | 5% | 11% | 99% (active) | 26% | 22% | 98.6% (active) |
| CC(C)N(C(=O)c1ccc(Cl)c(Cl)c1)C(C)C | -15% | -14% | -0.55% | -14% | 4% | 10.8% | -1% | 0% | 15.1% | 29% | -26% | 13.4% | 6% | -25% | 9.2% | -12% | 0% | -5.65% |
| OCc1ccc(OCc2ccccc2)c(OCc2ccccc2)c1 | 6% | 15% | 88.2% (active) | 7% | 14% | 77.1% (active) | -8% | 47% | 92.8% (active) | 51% | 26% | 80.3% (active) | 10% | 55% | 94.5% (active) | 0% | 62% | 96.5% (active) |
| c1cc(NC2CCCCC2)ccc1CN1CCOCC1 | 57% | 90% (active) | 55.3% | 51% | 73% (active) | 70.5% (active) | 80% (active) | 88% (active) | 70% | 72% (active) | 87% (active) | 63.8% | 80% (active) | 78% (active) | 68.2% | 56% | 82% (active) | 79% (active) |
| O=c1cccccc1O | 14% | 97% (active) | 90.4% (active) | 4% | 100% (active) | 91.7% (active) | 8% | 99% (active) | 93.3% (active) | 16% | 62% | 85.7% (active) | 26% | 97% (active) | 91.5% (active) | 13% | 98% (active) | 81.1% (active) |
